Holding throughout (assay): protein-binding microarray (PBM); PBM: ~300 nM protein, 6 mM HEPES pH 7.8, 80 mM KCl, 0.5 mM EDTA, 0.5 mM EGTA, 6% glycerol, 35 ng/ul poly-dIdC, 1% milk, 1 h, room temperature; Ap Aiptasia and Nv Nematostella (sea anemones) / Co Capsaspora / Aq Amphimedon (sponge) / Dm Drosophila / Hu human; RHD is the Rel homology domain; high values mean tight binding
Common to all, as to details: dsDNA, one strand shown

The target of experiment [1] is T1, GST-Nv-NF-kB (Ser allele) (Nematostella vectensis, UniProt A7UNT2 2-411).
T1 sequence: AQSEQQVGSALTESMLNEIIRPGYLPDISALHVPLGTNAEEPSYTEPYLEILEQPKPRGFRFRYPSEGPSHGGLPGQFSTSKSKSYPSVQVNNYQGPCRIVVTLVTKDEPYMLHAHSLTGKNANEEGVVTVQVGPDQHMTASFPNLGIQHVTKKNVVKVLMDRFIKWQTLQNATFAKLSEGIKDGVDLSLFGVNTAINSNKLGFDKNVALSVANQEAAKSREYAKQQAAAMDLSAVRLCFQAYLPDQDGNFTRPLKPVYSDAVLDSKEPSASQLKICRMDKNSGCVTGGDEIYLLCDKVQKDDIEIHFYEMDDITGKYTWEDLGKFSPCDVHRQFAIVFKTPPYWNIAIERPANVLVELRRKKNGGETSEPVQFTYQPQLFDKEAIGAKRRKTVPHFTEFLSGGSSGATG

A further experiment has as its target GST-Hu-p50 (Homo sapiens, UniProt P19838 7-356).
Experiment [2] addresses T2, GST-Nv-NF-kB (Cys allele) (Nematostella vectensis, UniProt E5G601 2-411).
T2 sequence: T1 sequence with R21Q, S66C, N207S, Q215E, A217V, K225E, E268A, E399D

The target in a further experiment is T3, GST-Dm-Relish (Drosophila melanogaster, UniProt Q94527 99-473).
T3 sequence: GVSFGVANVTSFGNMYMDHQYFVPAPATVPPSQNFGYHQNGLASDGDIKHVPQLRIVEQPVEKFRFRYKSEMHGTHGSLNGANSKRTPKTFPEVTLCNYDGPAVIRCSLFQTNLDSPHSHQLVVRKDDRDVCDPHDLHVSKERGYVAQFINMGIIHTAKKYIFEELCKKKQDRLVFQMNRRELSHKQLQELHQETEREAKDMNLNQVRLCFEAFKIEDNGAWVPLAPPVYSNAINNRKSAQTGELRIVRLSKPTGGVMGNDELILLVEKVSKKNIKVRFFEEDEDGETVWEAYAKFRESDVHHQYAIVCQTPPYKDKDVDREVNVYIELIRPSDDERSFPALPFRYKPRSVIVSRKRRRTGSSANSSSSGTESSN

Another experiment concerns the target T4, GST-Co-NF-kB (Capsaspora owczarzaki, UniProt F1ARL5 200-546).
T4 sequence: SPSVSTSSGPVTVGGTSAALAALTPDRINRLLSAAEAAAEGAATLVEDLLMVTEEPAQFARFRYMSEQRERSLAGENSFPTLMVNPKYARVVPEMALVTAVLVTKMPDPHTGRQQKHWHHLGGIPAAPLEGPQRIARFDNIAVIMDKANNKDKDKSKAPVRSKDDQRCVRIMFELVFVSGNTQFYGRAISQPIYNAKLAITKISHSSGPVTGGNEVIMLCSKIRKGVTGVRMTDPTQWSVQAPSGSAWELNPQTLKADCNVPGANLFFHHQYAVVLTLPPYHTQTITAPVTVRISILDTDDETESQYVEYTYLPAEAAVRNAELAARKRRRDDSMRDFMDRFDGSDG

The target of the next experiment is T5, GST-Ap-NF-kB RHD (Exaiptasia pallida (Aiptasia), UniProt A0A913YAJ5 2-422).
T5 sequence: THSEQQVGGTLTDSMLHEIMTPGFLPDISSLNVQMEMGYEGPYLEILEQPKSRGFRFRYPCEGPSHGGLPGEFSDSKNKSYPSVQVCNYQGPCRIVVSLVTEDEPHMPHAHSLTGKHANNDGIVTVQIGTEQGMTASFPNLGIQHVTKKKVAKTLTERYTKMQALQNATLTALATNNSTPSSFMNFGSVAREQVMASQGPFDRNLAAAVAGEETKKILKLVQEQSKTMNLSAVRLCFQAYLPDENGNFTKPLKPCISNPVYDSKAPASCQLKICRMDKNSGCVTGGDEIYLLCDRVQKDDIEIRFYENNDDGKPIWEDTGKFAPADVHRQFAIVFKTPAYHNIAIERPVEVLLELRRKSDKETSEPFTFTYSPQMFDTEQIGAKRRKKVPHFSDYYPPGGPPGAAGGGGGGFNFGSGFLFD

A further experiment concerns the target T6, GST-Aq-NF-kB (Amphimedon queenslandica, UniProt A9Y5G7 2-389).
T6 sequence: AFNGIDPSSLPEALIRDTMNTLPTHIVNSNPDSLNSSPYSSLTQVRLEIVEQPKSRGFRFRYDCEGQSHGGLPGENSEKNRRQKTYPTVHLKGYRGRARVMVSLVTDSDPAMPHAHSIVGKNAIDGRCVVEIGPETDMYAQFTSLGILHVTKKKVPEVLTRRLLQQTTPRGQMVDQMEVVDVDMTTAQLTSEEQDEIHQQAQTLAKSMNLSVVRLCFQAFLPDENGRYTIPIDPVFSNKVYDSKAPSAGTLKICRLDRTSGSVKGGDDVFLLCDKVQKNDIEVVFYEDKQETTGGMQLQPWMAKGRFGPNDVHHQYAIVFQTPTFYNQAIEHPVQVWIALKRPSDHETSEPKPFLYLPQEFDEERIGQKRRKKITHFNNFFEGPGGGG

Where a chain is given by its changes, count along the chain named.

GST-Hu-p50, sequence (P19838 7-356): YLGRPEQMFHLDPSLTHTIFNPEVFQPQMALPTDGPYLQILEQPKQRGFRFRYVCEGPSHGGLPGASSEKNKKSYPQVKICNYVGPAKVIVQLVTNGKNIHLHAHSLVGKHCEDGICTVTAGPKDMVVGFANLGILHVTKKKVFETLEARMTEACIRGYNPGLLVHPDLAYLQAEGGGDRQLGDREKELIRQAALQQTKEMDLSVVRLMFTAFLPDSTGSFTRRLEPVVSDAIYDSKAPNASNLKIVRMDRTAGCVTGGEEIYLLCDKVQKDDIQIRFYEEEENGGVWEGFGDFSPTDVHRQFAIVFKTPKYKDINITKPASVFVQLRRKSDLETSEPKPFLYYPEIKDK

On to “CCGATTAACATCACGTGTGTAGGTGATGTTAATCGGGTCTTGATTCGCTTGACGCTGCTG”, for which the values for the binding signal (in experiment [1]; in the experiment with GST-Hu-p50) were 1.58 z-score and 1.87 z-score, respectively.
Turning to “CCGATTAACATCACCAGGTTAGGTGATGTTAATCGGGTCTTGATTCGCTTGACGCTGCTG”, the binding signal came out at 1.1 z-score in experiment [2], 1.85 z-score in experiment [1], 1.36 z-score with GST-Dm-Relish and 3.09 z-score with GST-Hu-p50.
With “CCGATTAACATCACCCTCCAATTTGATGTTAATCGGGTCTTGATTCGCTTGACGCTGCTG”, the binding signal in the experiment with GST-Hu-p50 was found to be 1.13 z-score.
Consider “CCGATTAACATCATGATATCCGGTGATGTTAATCGGGTCTTGATTCGCTTGACGCTGCTG”, for which the binding signal with GST-Dm-Relish is 1.07 z-score; with GST-Hu-p50 it was 1.11 z-score.
In the case of “CCGATTAACATCACCTGGTCGGGTGATGTTAATCGGGTCTTGATTCGCTTGACGCTGCTG”, the binding signal in experiment [1] worked out at 1.03 z-score; with GST-Co-NF-kB it was 1.5 z-score; with GST-Dm-Relish, 1.13 z-score; with GST-Hu-p50 it was 2.04 z-score.
In the experiment with GST-Hu-p50, “CCGATTAACATCAGAATTTTTCCTGATGTTAATCGGGTCTTGATTCGCTTGACGCTGCTG” came in with a binding signal of 1.1 z-score.
On to “CCGATTAACATCACCTTGTGATCTGATGTTAATCGGGTCTTGATTCGCTTGACGCTGCTG”, for which the binding signal with GST-Hu-p50 was 1.21 z-score.
For the sequence “CCGATTAACATCAGCAATGTAGGTGATGTTAATCGGGTCTTGATTCGCTTGACGCTGCTG”, the binding signal in the experiment with GST-Hu-p50 amounted to 1.13 z-score.
For the sequence “CCGATTAACATCACCGAGTTAGTTGATGTTAATCGGGTCTTGATTCGCTTGACGCTGCTG”, the binding signal is 1.15 z-score in experiment [2] and 1.5 z-score in the experiment with GST-Hu-p50.
On to “CCGATTAACATCACTCTTCTCGGTGATGTTAATCGGGTCTTGATTCGCTTGACGCTGCTG”, for which the binding signal was 1.05 z-score in experiment [2], 1.37 z-score in experiment [1], 1.33 z-score in the experiment with GST-Dm-Relish and 1.72 z-score with GST-Hu-p50.
Take “CCGATTAACATCAGGGCCAAAAATGATGTTAATCGGGTCTTGATTCGCTTGACGCTGCTG”: in the experiment with GST-Hu-p50, the binding signal is 1.38 z-score.
On to “CCGATTAACATCATATTGGGAAATGATGTTAATCGGGTCTTGATTCGCTTGACGCTGCTG”, for which the binding signal in experiment [2] came out at 2.26 z-score; in experiment [1] it was 1.92 z-score; in the experiment with GST-Co-NF-kB, 2.03 z-score; in the experiment with GST-Hu-p50 it was 1.12 z-score.
With “CCGATTAACATCAATTCCCAACCTGATGTTAATCGGGTCTTGATTCGCTTGACGCTGCTG”, the binding signal turned out to be 2.15 z-score in experiment [2], 1.9 z-score in experiment [1], 2.06 z-score in the experiment with GST-Co-NF-kB and 1.06 z-score in the experiment with GST-Hu-p50.
Sequence “CCGATTAACATCACCTTAGGTTTTGATGTTAATCGGGTCTTGATTCGCTTGACGCTGCTG” came in with a binding signal in the experiment with GST-Hu-p50 of 1.04 z-score.
Take “CCGATTAACATCACCTGAACTATTGATGTTAATCGGGTCTTGATTCGCTTGACGCTGCTG”: in the experiment with GST-Hu-p50, the binding signal was determined as 1.45 z-score.
Turning to “CCGATTAACATCATCCCTTGTCATGATGTTAATCGGGTCTTGATTCGCTTGACGCTGCTG”, the binding signal with GST-Ap-NF-kB RHD turned out to be 1.2 z-score.
For the sequence “CCGATTAACATCACCTAACTTGATGATGTTAATCGGGTCTTGATTCGCTTGACGCTGCTG”, the figures for the binding signal (in experiment [1]; in the experiment with GST-Hu-p50) were 1.07 z-score and 1.66 z-score, respectively.
Turning to “CCGATTAACATCACCGAAATTCCTGATGTTAATCGGGTCTTGATTCGCTTGACGCTGCTG”, the binding signal amounted to 1.53 z-score in experiment [1], 1.25 z-score in the experiment with GST-Dm-Relish and 2.52 z-score in the experiment with GST-Hu-p50.
As to “CCGATTAACATCACGGAAAGTACTGATGTTAATCGGGTCTTGATTCGCTTGACGCTGCTG”, the binding signal with GST-Dm-Relish came to 4.11 z-score; with GST-Aq-NF-kB, 2.92 z-score.
On the same counts, the results for “CCGATTAACATCAAAAAATTCCTTGATGTTAATCGGGTCTTGATTCGCTTGACGCTGCTG” are 2.73 z-score and 2.21 z-score.
Regarding “CCGATTAACATCATGGTGCTTAATGATGTTAATCGGGTCTTGATTCGCTTGACGCTGCTG”, in the experiment with GST-Hu-p50, the binding signal stood at 1.41 z-score.
With “CCGATTAACATCATGTTTGCGGGTGATGTTAATCGGGTCTTGATTCGCTTGACGCTGCTG”, the binding signal was found to be 1.22 z-score in the experiment with GST-Ap-NF-kB RHD, 1.02 z-score with GST-Co-NF-kB and 1.53 z-score with GST-Hu-p50.
For the sequence “CCGATTAACATCAGGAAATTGCCTGATGTTAATCGGGTCTTGATTCGCTTGACGCTGCTG”, the values for the binding signal (in experiment [2]; with GST-Hu-p50) were 1.05 z-score and 1.3 z-score, respectively.
As to “CCGATTAACATCACGGGCAGTGGTGATGTTAATCGGGTCTTGATTCGCTTGACGCTGCTG”, the binding signal with GST-Co-NF-kB worked out at 1.25 z-score; with GST-Dm-Relish it was 1.02 z-score; in the experiment with GST-Hu-p50 it was 1.37 z-score.
Regarding “CCGATTAACATCAGGAAGGGCGGTGATGTTAATCGGGTCTTGATTCGCTTGACGCTGCTG”, the binding signal was 1.05 z-score with GST-Ap-NF-kB RHD, 1.08 z-score with GST-Co-NF-kB and 1.07 z-score in the experiment with GST-Hu-p50.
Turning to “CCGATTAACATCAAGGAAAATCCTGATGTTAATCGGGTCTTGATTCGCTTGACGCTGCTG”, the values for the binding signal in the experiment with GST-Dm-Relish and with GST-Aq-NF-kB were 1.5 z-score and 3.1 z-score, respectively.
As for “CCGATTAACATCAGGACATCCCATGATGTTAATCGGGTCTTGATTCGCTTGACGCTGCTG”, the binding signal with GST-Dm-Relish worked out at 3.93 z-score; in the experiment with GST-Aq-NF-kB, 2.15 z-score.
On to “CCGATTAACATCAGGGAGCCGTATGATGTTAATCGGGTCTTGATTCGCTTGACGCTGCTG”, for which the binding signal in the experiment with GST-Ap-NF-kB RHD is 1.18 z-score.

Values taken from article PMC5700166.
